Screening results deposited in PubChem BioAssay by several laboratories.
CYP2C9 activ: human CYP2C9 activators, primary screen, biochemical, luminescence | recombinant CYP2C9, luciferin-H conversion; hits give high values; factor 1 = untreated enzyme, 0 = blocked | activation factor at 5 µM | actives 1.4% (n = 96,000);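 active = activation factor of 2 or more for CYP2C9 at a 5 µM dose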;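 note: 0 = sulfaphenazole-blocked wells and 1 = vehicle-only wells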
CYP2C9 inhib: blockers of cytochrome P450 2C9 activity – biochemical, luminescence, ADME assay, primary screen; P11712; CYP2C9 Supersomes, luciferin-H conversion; inhibition, % at 5 µM; actives 20% (n = 96,000); AID 777, 2007;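 active = blocking of liver enzyme CYP2C9 beyond about 50% at 5 µM, limit read from the data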
CYP2C19 act: human CYP2C19 activators, primary screen, biochemical, luminescence. Cytochrome P450 2C19 (Homo sapiens), P33261. recombinant CYP2C19, luciferin-H EGE luminescence; hits give high values; 0 = fully inhibited enzyme, 1 = untreated enzyme. AID 1025, 2008. 96,000 tested, under 10 active. activation factor at 5 µM;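 active = activation factor of at least 2 at 5 µM in the primary screen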;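 note: 0 = wells with 2.5 mM tranylcypromine and 1 = vehicle-only wells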
Target sequence (P33261 whole entry, looked up): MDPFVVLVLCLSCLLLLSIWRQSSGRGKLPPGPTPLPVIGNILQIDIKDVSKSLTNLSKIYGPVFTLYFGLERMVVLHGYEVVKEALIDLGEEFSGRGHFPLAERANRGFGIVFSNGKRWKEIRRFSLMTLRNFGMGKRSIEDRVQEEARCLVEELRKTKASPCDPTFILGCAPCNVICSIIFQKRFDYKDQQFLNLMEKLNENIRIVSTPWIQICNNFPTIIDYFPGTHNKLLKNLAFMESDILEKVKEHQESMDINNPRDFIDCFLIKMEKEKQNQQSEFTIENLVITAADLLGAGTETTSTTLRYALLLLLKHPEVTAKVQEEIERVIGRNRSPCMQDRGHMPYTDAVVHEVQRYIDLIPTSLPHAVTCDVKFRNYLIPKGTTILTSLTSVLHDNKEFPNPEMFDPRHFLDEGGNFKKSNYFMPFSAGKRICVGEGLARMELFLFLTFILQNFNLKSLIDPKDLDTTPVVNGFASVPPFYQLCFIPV
CYP2C19 inh: blockers of cytochrome P450 2C19 activity – biochemical, luminescence, ADME assay, primary screen; inhibition, % at 5 µM; CYP2C19 Supersomes, luciferin-H EGE luminescence, 30 min; actives 21% (n = 96,000); P33261;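 active = CYP2C19 inhibition above a set limit at 5 µM in the primary screen, cut at about 50% in these data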;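 note: plate controls were negative control wells for no effect and 2.5 mM tranylcypromine positive control for full effect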
Measles CPE: compounds protecting cells from measles virus cytopathic effect, primary screen, measles RdRp inhibitor project, single point, MLSMR library, absorbance; protection (pct of control), % at 4 µM; Measles virus-infected cells, CPE protection; actives 1.5% (n = 140,000); in the data active = protection mostly above about 24%, no sharp cut-off; inactive = mostly below about 26%
Starred values were filed as active, the others as inactive; nt = no result given. Most compounds without a hit are left out; they make up all but 22% or so of the library.

SMILES | CYP2C9 activ | CYP2C9 inhib | CYP2C19 act | CYP2C19 inh | Measles CPE
O=S(=O)(Nc1ccc(N2CCOCC2)cc1)c1ccc2ccccc2c1 | 0.5 | 46.0 | 0.1 | 92.3* | 1.5
O=C(Nc1ccc(C(F)(F)F)cc1)c1ccc2nc[nH]c2c1 | nt | nt | nt | nt | 7.4
CCc1nccn1S(=O)(=O)c1ccc(OC)c(OC)c1 | 1.2 | -18.9 | 0.2 | 76.5* | 15.4
Cc1oc(-c2ccccc2)nc1Cn1cccc1C1=NC(c2ccccc2)CO1 (configuration not stated) | 0.2 | 82.0* | 0.2 | 84.2* | 8.9
Cc1cccc(NC(=O)C2CCCN(S(=O)(=O)c3cccc4nsnc34)C2)c1 (configuration not stated) | 0.6 | 39.8 | 0.7 | 26.7 | 9.9
O=c1cc(-c2ccccc2)nc(SCc2ccccc2)[nH]1 | 0.8 | 15.8 | 0.9 | 5.9 | 5.8
COCCN1C(=O)c2ccc(C(=O)O)cc2C1=O | 0.5 | 54.7* | 0.9 | 14.7 | 18.6
Cc1noc(C)c1COc1ccc(C(=O)OCC(=O)NC2CCCCC2C)cc1 (configuration not stated) | 0.4 | 59.0* | 0.7 | 27.4 | 15.3
COc1cc(C)nc(NCc2ccccc2)n1 | 0.6 | 44.1 | 0.4 | 61.3* | 1.2
N#CC(C(=O)OCc1ccccc1)c1nc2ccccc2nc1N1CCOCC1 (configuration not stated) | 0.6 | 39.7 | 0.5 | 50.3* | 6.3
S=C(Nc1ccc2cn[nH]c2c1)Nc1ccccc1Cl | nt | nt | nt | nt | 7.7
CCOC(=O)c1c(-c2ccccc2)oc2ccc(O)c(CN3CCOCC3)c12 | 0.5 | 48.5 | 0.4 | 56.3* | 7.6
O=C(NCc1ccccc1Cl)C1CCCN(S(=O)(=O)c2cccc3nsnc23)C1 (configuration not stated) | 0.5 | 50.2* | 0.2 | 76.7* | 3.4
C/C(=N/NS(=O)(=O)c1ccc(Br)cc1)c1ccc(NC(=O)c2ccc(C)o2)cc1 | 0 | 97.8* | 0.5 | 49.7 | 18.9
CC1CN(S(=O)(=O)c2cccc(C(=O)NN3CCN(C)CC3)c2)CC(C)O1 (configuration not stated) | nt | nt | nt | nt | 28.8
CCOC(=O)c1c(C)[nH]c(C)c1C(=O)COC(=O)/C=C/c1ccc(Cl)cc1 | nt | nt | nt | nt | 2.5
O=C1/C(=C\c2cccnc2)Sc2ccccc21 | nt | nt | nt | nt | 9.6
O=C1c2ccccc2C(=O)N1n1c(=O)[nH]c2ccccc2c1=O | 0.9 | 6.5 | 0.9 | 5.6 | 8.8
Cc1cc(N(CC(=O)NC2CC2)S(C)(=O)=O)ccc1Br | nt | nt | nt | nt | 28.7
COc1cc(/C=C/C(=O)c2ccc(Cl)s2)cc(OC)c1O | 0.8 | 22.7 | 0.5 | 50.1* | 10.2
CCCc1cc2c(=O)n(NC(=O)c3nn(C)cc3[N+](=O)[O-])c(C)nc2s1 | nt | nt | nt | nt | 19.5
CCOC(=O)C1CCCN(S(=O)(=O)c2cn(C)c(=O)n(C)c2=O)C1 (configuration not stated) | 0.8 | 16.2 | 0.2 | 78.5* | 8.2
Clc1ccccc1CONc1ncnc2nonc12 | nt | nt | nt | nt | 8.9
Cc1ccc(OCc2nc(-c3ccccn3)no2)c(Br)c1 | 0.7 | 30.7 | 0.2 | 83.5* | 22.5
CCCCCSc1nc(N2CCOCC2)c2c(c1C#N)CC(C)(C)OC2 | 0.2 | 82.8* | 0.7 | 25.1 | 11.0
SMILES | CYP2C9 activ | CYP2C9 inhib | CYP2C19 act | CYP2C19 inh | Measles CPE
Cc1noc(C)c1COc1cccc(C(=O)OCC(=O)N2CC(=O)Nc3ccccc32)c1 | 0.4 | 63.1* | 0.4 | 58.9* | 1.8
Fc1cccc2sc(N3CCCCC3)nc12 | 0.9 | 7.5 | 0.4 | 60.4* | 3.9
O=C(NCc1ccccc1)c1cc(-c2ccncc2)nc2ccc(S(=O)(=O)N3CCOCC3)cc12 | nt | nt | nt | nt | 2.1
CC(C)N=C(NC#N)SCc1ccccc1F | 0.5 | 48.7 | 0.2 | 84.7* | 8.9
O=C(CN1C(=O)C2C3C=CC(C3)C2C1=O)NCc1ccc2c(c1)OCO2 (configuration not stated) | 0.9 | 14.9 | 0.7 | 27.3 | 7.1
COc1nc(N=C(N)N)nc2ccc(C)cc12 | nt | nt | nt | nt | 16.0
COC(=O)COc1ccc(/C=N/NC(=O)c2ccc(N(Cc3ccccc3)S(C)(=O)=O)cc2)cc1 | nt | nt | nt | nt | 10.5
O=C(NCc1ccco1)c1cccc(N2CCCC2=O)c1 | 0.6 | 37.8 | 0.8 | 21.7 | 23.6
Cc1cc2ncn(C(=O)N3CCCCCC3)c2cc1C | nt | nt | nt | nt | 4.4
COc1ccc(CCNC(=O)CSc2ccc(-c3ccccc3)nn2)cc1OC | 0.8 | 24.6 | 0.3 | 70.7* | 4.3
CCOC(=O)c1c(C)[nH]c(C(=O)O)c1C | 0.7 | 25.7 | 0.9 | 10.9 | 17.0
Cc1cccc(N2CCN(c3cc(C)nc4nnnn34)CC2C)c1 (configuration not stated) | 0.9 | 6.4 | 0.6 | 37.1 | 4.8
Clc1ccc(-c2nc3ccccc3n2OCc2ccccc2)cc1 | 1.1 | -5.0 | 1 | -2.6 | 39.2*
CCOC(=O)N1CCN(C(=O)c2ccccc2NC(=O)c2ccc(C(C)(C)C)cc2)CC1 | nt | nt | nt | nt | 11.2
COc1ccc(N2C(=O)CCC(C(=O)N3CCCCCC3)C2c2ccc(OC)c(OC)c2)cc1 (configuration not stated) | 1.1 | -5.5 | 1.1 | -5.8 | 6.4
CC(C)c1ccc(OCc2nc(-c3ccccn3)no2)c(Br)c1 | 0.6 | 37.1 | 0.7 | 33.6 | 29.1
CC(C)NS(=O)(=O)c1ccc(OCC(=O)NCc2ccc3c(c2)OCO3)c(Cl)c1 | 0.1 | 93.6* | 0 | 97.4* | 4.0
Cc1ccccc1NC(=S)NC(=O)c1cncc(Br)c1 | nt | nt | nt | nt | 5.7
Cc1cc(NS(=O)(=O)c2ccc(-c3ccccc3)cc2)no1 | 0.1 | 87.9* | 0.9 | 13.3 | 5.0
CSc1nnc(CSc2cc(C)nc(N(C)C)n2)o1 | nt | nt | nt | nt | 3.5
COC(=O)c1cc(OC)c(OC)cc1NC(=O)CC1CCCCC1 | 0.5 | 51.1* | 0.8 | 22.7 | 22.5
O=C(CSc1nnc(-c2ccc(Cl)cc2)n1Cc1ccco1)NCc1ccc2c(c1)OCO2 | 0.4 | 56.3* | 0.6 | 37.7 | 7.5
CCOc1cc(-c2cc(-c3ccc(C)cc3)nc(N)c2C#N)ccc1O | 0.2 | 84.4* | 0.6 | 39.6 | 12.7
O=C(c1ccco1)N1CCN(C(c2ccc(F)cc2)c2nnnn2Cc2cccs2)CC1 (configuration not stated) | 0.7 | 29.6 | 0.8 | 23.0 | 6.5
Cc1ccc(NC2CC(=O)N(CCc3ccccc3)C2=O)cc1 (configuration not stated) | 1 | 0.1 | 0.4 | 63.8* | 24.1
CCn1c(SCC(=O)Nc2nc3ccc(C)cc3s2)nc2c(c1=O)SC(C)C2 (configuration not stated) | 0.2 | 77.3* | 0.3 | 69.4* | 6.1
Cc1cccn2c(NC(=O)c3cccs3)c(-c3ccccc3)nc12 | nt | nt | nt | nt | 13.5
Cc1ccc2cc(C(c3nnnn3C3CCCC3)N(Cc3ccco3)Cc3cccs3)c(=O)[nH]c2c1 (configuration not stated) | 0.6 | 41.6 | 0.5 | 48.7 | 4.4
C/C(CCc1ccc2c(c1)OCO2)=N\N=C(/N)SC1CC(=O)N(c2ccc(Cl)cc2)C1=O (configuration not stated) | 0.5 | 54.7* | 0.8 | 24.5 | 22.2
